According to PubChem BioAssay AID1159580 (chemical genetic matrix, 2015):
In all, about 5,500 compounds went through this assay and about 2,000 (36%) were called active. Roughly 18% stayed inconclusive and do not appear here. No stated cut-off is given here; in the data, active means normalized growth mostly below about 0.91 (no sharp cut-off); inconclusive means no clear call, values can overlap the other calls; inactive means mostly above about 0.92. The list shows a part of the results.

Assay: chemical genetic growth profiling, strain panel (AID 1159580);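 further: tested at 20 µM; growth read once vehicle control cultures reached saturation at 30 °C; 1 = growth at the plate median or of vehicle wells; lower values mean less growth of the strain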
Details: S. cerevisiae deletion strains, growth OD

Measured: normalized growth

C=C1CCC(=O)C(C)CCC2C1CC2(C)C (stereo unspecified)
inactive: locus YAL013W, strain DEP1, hits give low values 1.01 | locus YBR021W, strain FUR4, hits give low values 1 | locus YBR229C, strain ROT2, hits give low values 1.02 | locus YCL029C, strain bik1, hits give low values 0.993 | locus YDL035C, strain GPR1, hits give low values 1 | locus YDL074C, strain BRE1, hits give low values 1 | locus YDL101C, strain DUN1, hits give low values 1.03 | locus YDL134C, strain PPH21, hits give low values 1.03 | locus YDL185W, strain tfp1, hits give low values 1 | locus YDL192W, strain arf1, hits give low values 0.972 | locus YDR101C, strain arx1, hits give low values 0.987 | locus YDR150W, strain NUM1, hits give low values 1.02 | locus YDR162C, strain NBP2, hits give low values 1.06 | locus YDR318W, strain mcm21, hits give low values 0.998 | locus YDR388W, hits give low values 0.997 | locus YDR502C, strain sam2, hits give low values 1 | locus YEL061C, strain CIN8, hits give low values 1.01 | locus YER110C, hits give low values 0.99 | locus YER155C, strain BEM2, hits give low values 1.02 | locus YER167W, strain BCK2, hits give low values 1.01 | locus YGL078C, strain dbp3, hits give low values 0.995 | locus YGL086W, strain mad1, hits give low values 0.986 | locus YGL248W, strain PDE1, hits give low values 1.03 | locus YGR135W, strain pre9, hits give low values 1.01 | locus YGR252W, strain gcn5, hits give low values 1 | locus YHR030C, strain SLT2, hits give low values 1.02 | locus YHR079C, strain IRE1 (second series), hits give low values 0.984 | locus YHR094C, strain hxt1, hits give low values 0.996 | locus YHR129C, strain ARP1, hits give low values 1.02 | locus YHR200W, strain rpn10, hits give low values 0.995 | locus YIL066C, strain RNR3, hits give low values 1.02 | locus YIL073C, strain SPO22, hits give low values 0.971 | locus YIL125W, strain kgd1, hits give low values 0.987 | locus YIR030C, strain dcg1, hits give low values 0.998 | locus YJL095W, strain BCK1, hits give low values 1.02 | locus YJL134W, strain LCB3, hits give low values 1.02 | locus YJL168C, strain set2, hits give low values 1.01 | locus YJL187C, strain SWE1 (second series), hits give low values 1.03 | locus YJR043C, strain POL32, hits give low values 1.03 | locus YKL009W, strain mrt4, hits give low values 0.976 | locus YKL068W, hits give low values 1.01 | locus YKL085W, strain MDH1 (second series), hits give low values 0.99 | locus YKL085W, strain MDH1, hits give low values 0.99 | locus YLR039C, strain RIC1, hits give low values 1.01 | locus YLR058C, strain SHM2, hits give low values 1.02 | locus YLR102C, strain apc9, hits give low values 0.994 | locus YLR262C, strain YPT6, hits give low values 1.03 | locus YLR268W, strain sec22, hits give low values 0.985 | locus YLR330W, strain CHS5, hits give low values 1.02 | locus YLR342W, strain FKS1 (second series), hits give low values 1.01 | locus YLR371W, strain rom2, hits give low values 0.994 | locus YLR418C, strain cdc73, hits give low values 1.01 | locus YML016C, strain PPZ1, hits give low values 1.02 | locus YML032C, strain rad52, hits give low values 0.997 | locus YML124C, strain tub3, hits give low values 0.995 | locus YMR078C, strain ctf18, hits give low values 1 | locus YMR223W, strain ubp8, hits give low values 1.01 | locus YMR263W, strain SAP30, hits give low values 1.03 | locus YMR307W, strain GAS1, hits give low values 1.08 | locus YNL067W, strain RPL9B, hits give low values 1.02 | locus YNL233W, strain BNI4, hits give low values 1.03 | locus YNL250W, strain rad50, hits give low values 1.01 | locus YNL271C, strain bni1, hits give low values 0.999 | locus YNL298W, strain CLA4, hits give low values 1.03 | locus YNL307C, strain MCK1, hits give low values 0.995 | locus YNR052C, strain pop2, hits give low values 0.989 | locus YOL006C, strain TOP1, hits give low values 1.03 | locus YOL012C, strain htz1 0.879 | locus YOL147C, strain pex11, hits give low values 0.987 | locus YOR061W, strain CKA2, hits give low values 1.02 | locus YOR069W, strain VPS5, hits give low values 1.02 | locus YOR136W, strain idh2, hits give low values 0.991 | locus YOR144C, strain elg1, hits give low values 0.987 | locus YOR184W, strain ser1, hits give low values 0.977 | locus YOR316C, strain cot1, hits give low values 0.998 | locus YPR119W, strain clb2, hits give low values 0.983 | locus YPR141C, strain kar3, hits give low values 0.994 | locus YPR163C, strain tif3, hits give low values 0.997 | locus YPR167C, strain met16, hits give low values 0.99 | strain wtn01, hits give low values 0.966
active: locus YKR001C, strain vps1, hits give low values 0.864
